Read-out in assay [1]: Cyclin D2 (CCND2), CCND2 (gene 894)
The assay can be described thus: LTEA_HepaRG_CCND2: Life Technologies and Expression Analysis (LTEA) Assay for Cyclin D2 (CCND2) using HepaRG (AID 2283449).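 Further: CCND2 transcript measured by TaqMan qRT-PCR and normalised to three housekeeping genes.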 The following applies: mRNA level, 48 h; actives raise or lower the signal. A digest of the protocol:
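HepaRG, 48 h dosing, 8-pt half-log curve from 100 uM, 0.5% DMSO; duplicate wells. Readout: CCND2 transcript by microfluidic qRT-PCR, housekeeping-normalised; bidirectional fit vs DMSO baseline.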

Read-out in assay [2]: Cyclin Dependent Kinase Inhibitor 1A (CDKN1A), CDKN1A (gene 1026)
Description: LTEA_HepaRG_CDKN1A: Life Technologies and Expression Analysis (LTEA) Assay for Cyclin Dependent Kinase Inhibitor 1A (CDKN1A) using HepaRG (AID 2283450). The conditions noted are these: mRNA level, 48 h; actives raise or lower the signal. A digest of the protocol: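 Read-out is CDKN1A mRNA by TaqMan qRT-PCR, normalized to three housekeeping genes and fitted in both directions against the DMSO baseline. Human HepaRG cells were treated 48 h with test chemicals up to 100 uM in half-log steps, 0.5% DMSO.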

Read-out in assay [3]: Cyclin D1 (CCND1), CCND1 (gene 595)
The assay can be described thus: LTEA_HepaRG_CCND1: Life Technologies and Expression Analysis (LTEA) Assay for Cyclin D1 (CCND1) using HepaRG (AID 2283451).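 On AC50: differentiated human HepaRG liver cells in serum-free induction medium; TaqMan qRT-PCR transcript level normalised to ACTB GAPDH and POLR2A housekeeping genes.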 The following applies: mRNA level, 48 h; actives raise or lower the signal. A digest of the protocol: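 HepaRG plated 48 h, medium switched to serum-free induction medium, chemicals added in duplicate (top 100 uM, half-log steps, 0.5% DMSO) for 48 h, cells lysed, RNA measured by TaqMan qRT-PCR.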

Read-out in assay [4]: catalase (CAT), CAT (gene 847)
The assay can be described thus: LTEA_HepaRG_CAT: Life Technologies and Expression Analysis (LTEA) Assay for catalase (CAT) using HepaRG (AID 2283452). The following applies: mRNA level, 48 h; actives raise or lower the signal. A digest of the protocol: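 HepaRG cells in serum-free induction medium, 0.5% DMSO vehicle, exposed 48 h in duplicate over 8 half-log concentrations from 100 uM. CAT mRNA measured by qRT-PCR, normalized to ACTB, GAPDH, POLR2A; bidirectional fit versus DMSO.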

Read-out in assay [5]: flavin-containing dimethylaniline monooxygenases 3 (FMO3), FMO3 (gene 2328)
The assay can be described thus: LTEA_HepaRG_FMO3: Life Technologies and Expression Analysis (LTEA) Assay for flavin-containing dimethylaniline monooxygenases 3 (FMO3) using HepaRG (AID 2283453).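 On AC50: differentiated human HepaRG liver cells in serum-free induction medium.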 The following applies: mRNA level, 48 h; actives raise or lower the signal. A digest of the protocol: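 Eight-point concentration-response in serum-free HepaRG cultures (top 100 uM, 0.5% DMSO, 48 h). Read-out: FMO3 mRNA level normalized to three endogenous control genes, fitted bidirectionally versus vehicle.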

Read-out in assay [6]: Cytochrome P450 (CYP1A1), CYP1A1 (gene 1543)
Description: LTEA_HepaRG_CYP1A1: Life Technologies and Expression Analysis (LTEA) Assay for Cytochrome P450 (CYP1A1) using HepaRG (AID 2283454). The following applies: mRNA level, 48 h; actives raise or lower the signal. A digest of the protocol:
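HepaRG, 48 h post-plating switched to serum-free induction medium; 8-pt conc-response (top 100 uM, half-log, 0.5% DMSO), duplicates, 48 h. Lysis in RLT, TaqMan qRT-PCR for CYP1A1; gain or loss vs DMSO.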

Read-out in assay [7]: CFLAR gene, CFLAR (gene 8837)
Description: LTEA_HepaRG_CFLAR: Life Technologies and Expression Analysis (LTEA) Assay for CFLAR gene using HepaRG (AID 2283455). The following applies: mRNA level, 48 h; actives raise or lower the signal. A digest of the protocol: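 qRT-PCR read-out (Fluidigm/TaqMan) of CFLAR mRNA, normalized to three housekeeping genes, in differentiated human HepaRG cells after 48 h chemical exposure; 8-point half-log series from 100 uM in 0.5% DMSO; bidirectional curve fitting versus DMSO.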

Read-out in assay [8]: Forkhead box O1 (FOXO1), FOXO1 (gene 2308)
Description: LTEA_HepaRG_FOXO1: Life Technologies and Expression Analysis (LTEA) Assay for Forkhead box O1 (FOXO1) using HepaRG (AID 2283456). The following applies: mRNA level, 48 h; actives raise or lower the signal. A digest of the protocol:
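HepaRG, 48 h exposure, 8-pt half-log series from 100 uM in 0.5% DMSO, duplicates; Fluidigm qRT-PCR mRNA, housekeeping-normalised; bidirectional fit vs DMSO baseline.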

Read-out in assay [9]: growth arrest and DNA damage 45 (GADD45A), GADD45A (gene 1647)
The assay can be described thus: LTEA_HepaRG_GADD45A: Life Technologies and Expression Analysis (LTEA) Assay for growth arrest and DNA damage 45 (GADD45A) using HepaRG (AID 2283458). The following applies: mRNA level, 48 h; actives raise or lower the signal. A digest of the protocol: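 HepaRG, 48 h exposure, 8 conc. (top 100 uM, half-log steps), 0.5% DMSO vehicle, duplicates. Read-out: qRT-PCR mRNA level, housekeeping-normalized (ACTB/GAPDH/POLR2A). Curves fit bidirectionally vs DMSO baseline.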

Read-out in assay [10]: Forkhead box O3 (FOXO3), FOXO3 (gene 2309)
Description: LTEA_HepaRG_FOXO3: Life Technologies and Expression Analysis (LTEA) Assay for Forkhead box O3 (FOXO3) using HepaRG (AID 2283459). The conditions noted are these: mRNA level, 48 h; actives raise or lower the signal. A digest of the protocol:
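qRT-PCR readout of FOXO3 transcript, normalized to three housekeeping genes (ACTB, GAPDH, POLR2A); gain or loss fitted against 0.5% DMSO vehicle. HepaRG cells, 48 h chemical exposure, 8-point half-log series, top 100 uM.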

Read-out in assay [11]: ABC Transporter (ABCB1), ABCB1 (gene 5243)
The assay can be described thus: LTEA_HepaRG_ABCB1: Life Technologies and Expression Analysis (LTEA) Assay for ABC Transporter (ABCB1) using HepaRG (AID 2283460). The following applies: mRNA level, 48 h; actives raise or lower the signal. A digest of the protocol:
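HepaRG, 48 h exposure, 8-pt half-log series from 100 uM, 0.5% DMSO vehicle, duplicates. Readout: ABCB1 transcript by Fluidigm TaqMan qRT-PCR, housekeeping-normalized; bidirectional curve fit vs DMSO baseline.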

Read-out in assay [12]: growth arrest and DNA damage 45 (GADD45B), GADD45B (gene 4616)
The assay can be described thus: LTEA_HepaRG_GADD45B: Life Technologies and Expression Analysis (LTEA) Assay for growth arrest and DNA damage 45 (GADD45B) using HepaRG (AID 2283461). The following applies: mRNA level, 48 h; actives raise or lower the signal. A digest of the protocol:
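HepaRG, ~100,000 cells/well, 48 h plating; serum-free induction medium; cpd 100 uM top, half-log x8, 0.5% DMSO, duplicate, 48 h; lysis in RLT, RNA isolation, qRT-PCR; norm ACTB/GAPDH/POLR2A; bidirectional fit vs DMSO.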

Read-out in assay [13]: ABC Transporter (ABCC3), ABCC3 (gene 8714)
The assay can be described thus: LTEA_HepaRG_ABCC3: Life Technologies and Expression Analysis (LTEA) Assay for ABC Transporter (ABCC3) using HepaRG (AID 2283462). The conditions noted are these: mRNA level, 48 h; actives raise or lower the signal. A digest of the protocol:
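Human HepaRG, 48 h dosing, 8-pt half-log series from 100 uM, 0.5% DMSO vehicle, duplicates. ABCC3 mRNA by TaqMan qRT-PCR, housekeeping-normalized; bidirectional curve fit vs DMSO.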

Read-out in assay [14]: ABC Transporter (ABCB11), ABCB11 (gene 8647)
The assay can be described thus: LTEA_HepaRG_ABCB11: Life Technologies and Expression Analysis (LTEA) Assay for ABC Transporter (ABCB11) using HepaRG (AID 2283463). The conditions noted are these: mRNA level, 48 h; actives raise or lower the signal. A digest of the protocol: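 HepaRG, 48 h exposure, 8-pt half-log CRC top 100 uM, 0.5% DMSO vehicle, duplicates. Readout: TaqMan qRT-PCR of ABCB11 mRNA, housekeeping-normalized (ACTB/GAPDH/POLR2A). Bidirectional fit vs DMSO baseline.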

Read-out in assay [15]: ABC Transporter (ABCC2), ABCC2 (gene 1244)
Description: LTEA_HepaRG_ABCC2: Life Technologies and Expression Analysis (LTEA) Assay for ABC Transporter (ABCC2) using HepaRG (AID 2283464). The following applies: mRNA level, 48 h; actives raise or lower the signal. A digest of the protocol: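 HepaRG, 48 h post-plating; serum-free induction medium; cpd 8-pt, 100 uM top, half-log, 0.5% DMSO, duplicate, 48 h. Readout: ABCC2 mRNA by qRT-PCR, norm. ACTB/GAPDH/POLR2A. Bidirectional fit vs DMSO baseline.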

Read-out in assay [16]: Broad substrate specificity ATP-binding cassette transporter ABCG2 (Homo sapiens) (UniProt Q9UNQ0)
Description: LTEA_HepaRG_ABCG2: Life Technologies and Expression Analysis (LTEA) Assay for ABC Transporter (ABCG2) using HepaRG (AID 2283465). The conditions noted are these: mRNA level, 48 h; actives raise or lower the signal. A digest of the protocol:
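HepaRG, 48 h exposure, 8-pt half-log series from 100 uM, 0.5% DMSO vehicle, duplicates. Readout: ABCG2 transcript by qRT-PCR (Fluidigm array), housekeeping-normalized; bidirectional curve fit relative to DMSO baseline.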

Read-out in assay [17]: ATP-citrate lyase (ACLY), ACLY (gene 47)
The assay can be described thus: LTEA_HepaRG_ACLY: Life Technologies and Expression Analysis (LTEA) Assay for ATP-citrate lyase (ACLY) using HepaRG (AID 2283466). The conditions noted are these: mRNA level, 48 h; actives raise or lower the signal. A digest of the protocol: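 qRT-PCR readout of ACLY transcript after 48 h chemical treatment of HepaRG cells; expression normalized to three housekeeping genes. Eight-point half-log series, highest 100 uM, 0.5% DMSO vehicle. Gain or loss fitted against DMSO baseline.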

Read-out in assay [18]: Peroxisomal acyl-coenzyme A oxidase 1 (ACOX1) gene, ACOX1 (gene 51)
Description: LTEA_HepaRG_ACOX1: Life Technologies and Expression Analysis (LTEA) Assay for Peroxisomal acyl-coenzyme A oxidase 1 (ACOX1) gene using HepaRG (AID 2283467). The following applies: mRNA level, 48 h; actives raise or lower the signal. A digest of the protocol: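 HepaRG, 48 h chemical exposure, 8-pt half-log series from 100 uM top, 0.5% DMSO vehicle, duplicates. Readout: ACOX1 mRNA by Fluidigm qRT-PCR, housekeeping-normalized; bidirectional fit vs DMSO baseline.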

Read-out in assay [19]: Alkaline Phosphatase, Placental (ALPP) gene, ALPP (gene 250)
The assay can be described thus: LTEA_HepaRG_ALPP: Life Technologies and Expression Analysis (LTEA) Assay for Alkaline Phosphatase, Placental (ALPP) gene using HepaRG (AID 2283468).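 On AC50: differentiated human HepaRG liver cells in serum-free induction medium.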 The following applies: mRNA level, 48 h; actives raise or lower the signal. A digest of the protocol: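 HepaRG, 48 h plating then 48 h dosing, serum-free induction medium, 0.5% DMSO. 8 conc, half-log, max 100 uM, duplicates. Endpoint: ALPP transcript by qRT-PCR, housekeeping-normalized; gain or loss fitted vs DMSO.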

The nature of assay [20]: CEETOX_H295R_TESTO: CeeTox H295R High-throughput Steroidogenesis Assay for Testosterone (TESTO) (AID 2283457).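 On AC50: cells exposed to chemicals for 48 h before medium collection.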 The conditions noted are these: actives raise or lower the signal. A digest of the protocol: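 H295R, passage ≤10, 48 h dosing; media extracted with MTBE → HPLC-MS/MS for testosterone; 7-pt standard curve sets LLOQ/ULOQ; bidirectional fit vs DMSO; MTT viability same wells.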

In general, AC50 refers to the concentration giving half of the maximal activity seen.

Some structures have more than one record in an assay (separate samples or runs), and their calls can disagree. Calls of active or inactive are those of the source. How the source made its calls: active means hit-call score of the fitted dose curve at least 0.9, where 1 is the maximum; inactive means score below 0.9.

Sequence of Broad substrate specificity ATP-binding cassette transporter ABCG2 (Homo sapiens) (Q9UNQ0 whole entry, looked up): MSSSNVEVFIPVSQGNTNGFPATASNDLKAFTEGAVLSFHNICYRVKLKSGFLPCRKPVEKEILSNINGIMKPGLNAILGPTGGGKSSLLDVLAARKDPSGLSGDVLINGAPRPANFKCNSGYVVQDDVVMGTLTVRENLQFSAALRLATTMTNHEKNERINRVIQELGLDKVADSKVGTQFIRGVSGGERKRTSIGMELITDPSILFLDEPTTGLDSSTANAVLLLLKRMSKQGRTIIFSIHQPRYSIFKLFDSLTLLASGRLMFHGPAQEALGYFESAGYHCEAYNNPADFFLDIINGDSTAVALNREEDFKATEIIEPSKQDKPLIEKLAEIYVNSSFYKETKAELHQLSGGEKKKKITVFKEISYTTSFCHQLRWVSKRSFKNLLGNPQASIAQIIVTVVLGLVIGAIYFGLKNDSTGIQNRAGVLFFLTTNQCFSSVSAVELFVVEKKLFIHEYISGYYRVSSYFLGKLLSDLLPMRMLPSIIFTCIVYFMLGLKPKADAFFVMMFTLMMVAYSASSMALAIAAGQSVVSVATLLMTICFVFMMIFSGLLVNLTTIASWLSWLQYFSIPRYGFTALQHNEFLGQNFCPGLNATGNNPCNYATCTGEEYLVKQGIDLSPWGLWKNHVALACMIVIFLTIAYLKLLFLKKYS

Consider `O=C(Nc1ccc([N+](=O)[O-])cc1Cl)c1cc(Cl)ccc1O`, for which the result in assay [1], in assay [2] and in assay [10] was inactive. Also, the AC50 was 3.16 µM (active) in [3]; 2.85 µM (active) in assay [4]; 2.69 µM (active) in [5]; 147 nM (active) in assay [6]; 2.33 µM (active) in [7]; 3.33 µM (active) in assay [8]. The AC50 in assay [9] was 4.29 µM (active); in assay [11], 2.25 µM (active); in [12], 3.32 µM (active); in [13], 3.52 µM (active); in assay [14], 3.37 µM (active); in assay [15], 3.13 µM (active). Also, the AC50 in [16] is 17 µM (active); in [17] it was 3.76 µM (active); in assay [18] it was 3.17 µM (active); in [19] it was 15.9 µM (active).
In the case of `CCCCCOC(=O)COc1cc(N2C(=O)C3=C(CCCC3)C2=O)c(F)cc1Cl`, the call in assay [1], in [2], in assay [3], in assay [4], in assay [5] and in [7] was inactive. Moreover, the outcome in assay [8], in assay [9], in [10], in assay [11], in assay [12] and in [13] was inactive. Moreover, the result in assay [14], in [15], in assay [16], in assay [17] and in assay [19] was inactive. Also, in assay [6], the AC50 was 3.29 nM (active).
With `CC(C)(c1ccc(O)cc1)c1ccc(O)cc1`, the call in assay [1], in assay [2], in [3], in [4], in assay [5] and in assay [6] was inactive. Also, the compound was classed as inactive in assay [7], in assay [8], in assay [20], in assay [9], in [10] and in assay [11]. The compound was classed as inactive in [12], in assay [13], in assay [14], in assay [15], in assay [16] and in [17]. The compound was called inactive in assay [19]. Also, the AC50 is 11700 nM (active) in assay [6], 3.57 µM (active) in assay [20] and 50 µM (active) in assay [11].
